Potency, outcome and max response data for 23 compounds are collected here from PubChem BioAssay (Tox21).

Experiment [1] is described as follows: qHTS RealTime-Glo MT Cell Viability Assay in HepG2 cells - 40 hour (AID 1224870). Also: nearly all actives have a fitted effect of over 50% in size. The procedure, abridged: (§1)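 HepG2 cells (600/well) mixed with RealTime-Glo MT reagent, settled 5 h at 37 C/5% CO2 before compound addition. Nonlytic NanoLuc luminescence from viable-cell prosubstrate reduction read repeatedly during 40 h treatment at 37 C.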
On the technique in general: Quantitative high-throughput screening tests each substance at several concentrations.

The nature of experiment [2]: A CellTox Green Cytotoxicity Assay to monitor cytotoxicity in HEK293 cells - 40 hour (AID 1224871). Also: nearly all actives have a fitted effect of over 45% in size. In short, it runs like this:
(§2)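 Tox21 screen in HEK293: membrane-impermeant cyanine dye fluoresces on binding dead-cell DNA; compound pinned 5 h post-seeding, plates held at 37 C, signal read repeatedly through 40 h.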

Experiment [3] in a line: qHTS RealTime-Glo MT Cell Viability Assay in HEK293 cells - 16 hour (AID 1224872). Also: nearly all actives have a fitted effect of over 50% in size. Also: potency is read from the fitted curve at half-maximal effect. The procedure, abridged: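 Cells + reagent dispensed (600 cells/well, HEK293) → 5 h at 37 C/5% CO2 → 23 nL compound in DMSO pinned → 40 h at 37 C → luminescence read at 0, 8, 16, 24, 32, 40 h.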
Experiment [4] is described as follows: qHTS RealTime-Glo MT Cell Viability Assay in HepG2 cells - 8 hour (AID 1224873). Also: nearly all actives have a fitted effect of over 55% in size. The procedure, abridged: as §1
The nature of experiment [5]: qHTS RealTime-Glo MT Cell Viability Assay in HEK293 cells - 40 hour (AID 1224874). Also: nearly all actives have a fitted effect of over 50% in size. Also: potency is read from the fitted curve at half-maximal effect. The settings on record: RealTime-Glo luminescence; max response: hits give low values. In short, it runs like this:
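HEK293 + NanoLuc + prosubstrate, 600 cells/well; 5 h, 37 C/5% CO2; compound 23 nL in DMSO by pintool; 37 C; luminescence read at 0, 8, 16, 24, 32 and 40 h time points.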

Experiment [6] in a line: A CellTox Green Cytotoxicity Assay to monitor cytotoxicity in HEK293 cells - 24 hour (AID 1224875). Also: series mostly up to about 77 µM; nearly all actives have a fitted effect of over 45% in size. In short, it runs like this:
as §2

A short description of experiment [7]: A CellTox Green Cytotoxicity Assay to monitor cytotoxicity in HepG2 cells - 16 hour (AID 1224876). Also: nearly all actives have a fitted effect of over 45% in size. The procedure, abridged:
(§3)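 Measurements at 0, 8, 16, 24, 32 and 40 h of treatment captured CellTox Green fluorescence in HepG2 cells that had been co-plated with reagent and preincubated 5 h at 37 C/5% CO2.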

Experiment [8] can be described thus: qHTS RealTime-Glo MT Cell Viability Assay in HepG2 cells - 32 hour (AID 1224877). Also: nearly all actives have a fitted effect of over 55% in size. In short, it runs like this: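 Real-time, nonlytic viability: 600 HepG2 cells/well mixed with NanoLuc enzyme plus prosubstrate; 5 h settle, compound (DMSO) added by pintool; luminescence monitored over 40 h at 37 C.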
Experiment [9] in a line: A CellTox Green Cytotoxicity Assay to monitor cytotoxicity in HepG2 cells - 24 hour (AID 1224878). Also: nearly all actives have a fitted effect of over 45% in size. In short, it runs like this:
as §3

Experiment [10] in a line: A CellTox Green Cytotoxicity Assay to monitor cytotoxicity in HepG2 cells - 40 hour (AID 1224879). Also: nearly all actives have a fitted effect of over 40% in size. The procedure, abridged:
as §3

SMILES strings stand for the structures. Inconclusive results are not listed. Unmarked numbers belong to inactive results. Activity calls are given as the source filed them. Calls follow the shape of the dose curve; as a rule, active = well fitted curve in the direction sought with a large enough effect in the repeat runs; inconclusive = weak or mixed curves; inactive = no such curve, though single readings can be large; an effect the other way counts as inactive or inconclusive.
% is scaled to controls: 0 for no effect and ±100 for the full control effect.

Regarding `CCCCCCCCCCCCSCCOCCO`, the Potency entry in experiment [1], in experiment [2], in experiment [3], in [6], in experiment [7] and in [8] was “inactive” throughout. The Potency result in [9] and in experiment [10] was “inactive” in each case. The result in experiment [4] was inactive. For the same compound, in experiment [5], the max response was -17.3%.
`CCCCCCCCCCCCSC#N`: the Potency result in experiment [1], in [2], in experiment [3], in [6], in [7] and in [8] was “inactive” throughout. The Potency entry in [9] and in [10] was “inactive” each time. Moreover, in experiment [4], the call was inactive. In addition, the max response in experiment [5] was 0.323%.
On to `CO[C@@H]1COCC[C@@H]1N[C@@H]1CC[C@@](C(=O)N2CCc3ncc(C(F)(F)F)cc3C2)(C(C)C)C1`, for which the Potency entry in [1], in experiment [2], in experiment [6], in experiment [7], in experiment [8] and in experiment [9] was “inactive” in each case. Besides, in experiment [10], the Potency result was “inactive”. The Potency in experiment [3] and in experiment [5] was 17.3 µM (active) throughout. For the same compound, the outcome in experiment [4] was inactive.
Turning to `C[C@H]1C[C@H]2[C@@H]3CCC4=CC(=O)C=C[C@]4(C)[C@@]3(F)[C@@H](O)C[C@]2(C)[C@@]1(O)C(=O)COP(=O)(O)O`, the Potency result in [1], in experiment [2], in [3], in experiment [6], in experiment [7] and in experiment [8] was “inactive” each time. In addition, the Potency entry in experiment [9] and in experiment [10] was “inactive” each time. Further, the outcome in [4] was inactive. In addition, the max response in experiment [5] is -11.1%.
Turning to `CC(C)(O)C(=O)O`, the Potency entry in experiment [1], in experiment [2], in experiment [3], in [6], in [7] and in [8] was “inactive” throughout. Further, the Potency result in experiment [9] and in [10] was “inactive” each time. Also, the compound was called inactive in [4]. In addition, the max response in [5] is 6.64%.
Regarding `CC(C(=O)O)c1ccc(/C=C2\CCCCC2=O)cc1` (stereo not given), the Potency result in [1], in experiment [2], in experiment [3], in experiment [6], in experiment [7] and in experiment [8] was “inactive” each time. Also, the Potency entry in [9] and in experiment [10] was “inactive” each time. Also, the outcome in experiment [4] was inactive. For the same compound, in experiment [5], the max response is 21%.
For `Cc1c(Nc2ncccc2C(=O)O)cccc1C(F)(F)F`, the Potency result in experiment [1], in [2], in [3], in [6], in experiment [7] and in [8] was “inactive” throughout. Besides, the Potency entry in experiment [9] and in experiment [10] was “inactive” throughout. The outcome in [4] was inactive. Moreover, the max response in [5] was 0.365%.
As for `CC(C)NC(=O)c1ccccc1N`, the Potency result in experiment [1], in experiment [2], in [3], in experiment [6], in [7] and in experiment [8] was “inactive” throughout. Besides, the Potency result in [9] and in [10] was “inactive” throughout. Moreover, the result in experiment [4] was inactive. Besides, the max response in [5] is 0.226%.
`O=C(O)c1cc(C(=O)O)cc([N+](=O)[O-])c1`: the Potency entry in experiment [1], in experiment [2], in experiment [3], in experiment [6], in experiment [7] and in experiment [8] was “inactive” throughout. Further, the Potency entry in experiment [9] and in experiment [10] was “inactive” in each case. Also, the call in [4] was inactive. In addition, the max response in [5] was 8.3%.
With `Cc1ccc2c(Cl)cc(Cl)c(O)c2n1`, the Potency entry in experiment [1], in [2], in experiment [3], in experiment [6], in experiment [7] and in experiment [8] was “inactive” in each case. For the same compound, the Potency entry in experiment [9] and in experiment [10] was “inactive” in each case. Further, in [4], the compound was called inactive. Moreover, the max response in [5] is -5.73%.
As for `CC(=O)CC/C=C(\C)CC/C=C(\C)CC/C=C(\C)CCC=C(C)C`, the Potency result in experiment [1], in experiment [2], in experiment [3], in experiment [6], in [7] and in experiment [8] was “inactive” throughout. Also, the Potency result in experiment [9] and in [10] was “inactive” throughout. For the same compound, the outcome in [4] was inactive. Besides, in experiment [5], the max response was 4.5%.
With `Nc1ncnc2c1ncn2[C@@H]1O[C@H](CO)[C@@H](O)[C@H]1O`, the Potency result in experiment [1], in experiment [2], in experiment [3], in [6], in experiment [7] and in experiment [8] was “inactive” in each case. The Potency entry in [9] and in [10] was “inactive” in each case. For the same compound, the compound was classed as inactive in experiment [4]. In addition, the max response in experiment [5] is 6.09%.
For the compound `COc1ccc(/C(C)=C/C(=O)O)c(OC)c1`, the Potency entry in [1], in experiment [2], in [3], in [6], in [7] and in [8] was “inactive” each time. Moreover, the Potency entry in [9] and in experiment [10] was “inactive” in each case. Besides, in [4], the outcome was inactive. Also, the max response in [5] is 6.45%.
As to `CC1(C)CC(=O)CC(C)(C)N1`, the Potency result in [1], in experiment [2], in experiment [3], in experiment [6], in [7] and in [8] was “inactive” in each case. For the same compound, the Potency result in experiment [9] and in experiment [10] was “inactive” throughout. Besides, the call in experiment [4] was inactive. Moreover, the max response in [5] is 0.817%.
Consider `CC(C)(C)c1cc(C=O)cc(C(C)(C)C)c1O`, for which the Potency entry in experiment [1], in experiment [2], in experiment [3], in experiment [6], in experiment [7] and in [8] was “inactive” each time. The Potency entry in experiment [9] and in [10] was “inactive” throughout. Also, the compound was classed as inactive in experiment [4]. Besides, the max response in [5] is -0.177%.
For `CC(CC(C#N)(c1ccccc1)C(C)C)N(C)C` (stereo not given), the Potency entry in experiment [1], in [2], in experiment [3], in experiment [6], in [7] and in experiment [8] was “inactive” throughout. In addition, the Potency result in experiment [9] and in [10] was “inactive” each time. Further, in [4], the compound was called inactive. Further, the max response in [5] was 6.67%.
For the compound `CCCCCO`, the Potency entry in [1], in experiment [2], in experiment [3], in [6], in [7] and in [8] was “inactive” each time. The Potency entry in [9] and in [10] was “inactive” throughout. For the same compound, in experiment [4], the result was inactive. In experiment [5], the max response was 1.46%.
For the compound `CCC(C)C1N=C(C)C(C)S1` (stereo not given), the Potency entry in experiment [1], in [2], in experiment [3], in experiment [6], in experiment [7] and in [8] was “inactive” throughout. In addition, the Potency entry in experiment [9] and in [10] was “inactive” throughout. Besides, the outcome in experiment [4] was inactive. The max response in experiment [5] is 6.11%.
As for `CC(C)Cc1nccs1`, the Potency result in [1], in experiment [2], in experiment [3], in experiment [6], in experiment [7] and in [8] was “inactive” throughout. The Potency result in experiment [9] and in [10] was “inactive” each time. Further, in [4], the compound was called inactive. For the same compound, the max response in [5] was 3.56%.
Consider `CC(C)CCCCCCCOC(=O)c1ccc(C(=O)OCCCCCCCC(C)C)c(C(=O)OCCCCCCCC(C)C)c1`, for which the Potency entry in experiment [1], in experiment [2], in experiment [3], in experiment [6], in [7] and in experiment [8] was “inactive” each time. Further, the Potency result in experiment [9] and in experiment [10] was “inactive” in each case. For the same compound, the call in experiment [4] was inactive. Further, the max response in [5] was 11.4%.
For `CCOCCn1c(N2CCCN(C)CC2)nc2ccccc21`, the Potency entry in [1], in experiment [2], in experiment [3], in experiment [6], in experiment [7] and in experiment [8] was “inactive” in each case. Besides, the Potency entry in experiment [9] and in [10] was “inactive” each time. The outcome in [4] was inactive. Moreover, in experiment [5], the max response was -3.4%.
As to `OCCc1ccncc1`, the Potency entry in [1], in experiment [2], in experiment [3], in [6], in [7] and in [8] was “inactive” throughout. Also, the Potency result in experiment [9] and in [10] was “inactive” each time. Further, in experiment [4], the result was inactive. Also, the max response in experiment [5] was -8.09%.
Take `O=C(c1ccco1)N1CCNCC1`: the Potency entry in experiment [1], in experiment [2], in experiment [3], in [6], in experiment [7] and in experiment [8] was “inactive” throughout. Also, the Potency entry in [9] and in experiment [10] was “inactive” each time. In addition, in experiment [4], the compound was called inactive. Further, the max response in experiment [5] was 3.57%.
